Data on 108 compounds can be found in ChEMBL document CHEMBL4513216, “Probing the Open Global Health Chemical Diversity Library for Multistage-Active Starting Points for Next-Generation Antimalarials” (ACS Infect Dis, 2020).

The campaign covered roughly 68,000 compounds. About 2,700 (4%) showed an effect of 50% or more. What follows is part of a selection rich in strong results, with near analogues and random picks from the rest.

The experiment deals with Plasmodium berghei. The experiment is described as follows: Screen against P. berghei liver stage (PbLuc), transformed with Luciferase, at 2uM. Format: functional, HepG2. Particulars: tested at 2 uM.
For `O=C(COCc1ccco1)Nc1cc(C(F)(F)F)c[nH]c1=O`, the INHIBITION is on record as 66.2%. Take `CCCc1nc(CNc2cccc(C(=O)N3CCCC(O)C3)c2)no1` (stereo not drawn): the INHIBITION was 24.55%. For `Cc1ccc(CN(CCCn2ccnc2)Cc2cccs2)s1` the value was 32.53%; for `Cc1cc(C(=O)N2CCN(S(C)(=O)=O)[C@@H](C)C2)c(F)cc1F`, 1.27%.

As for `Cc1oncc1C(=O)N1CC[C@H]2C[C@H](c3ccncn3)O[C@@H]2C1`, the INHIBITION is 52.34%. With `CC(=O)N[C@@H]1CN(C(=O)CC2CC2)C[C@H]1O`, the INHIBITION turned out to be 53.16%. For `COCCNC(=O)N1CCN(C(=O)Cc2ccccc2F)CC1` the value was 1.06%. Regarding `COc1ccc(C(C)NCc2nnc(C)s2)cc1F` (stereo not drawn), the INHIBITION came out at 52.98%. Take `Cc1nc(NCCC23CCCN2CCC3)cc(C2CCNCC2)n1`: the INHIBITION was found to be 50.61%. For the compound `COCC(=O)N1CCC(c2cc3ncccc3c(O)n2)CC1`, the INHIBITION was determined as 19.89%.

As to `Cc1cc(C)n(CC2(CNC(=O)C(c3ccccc3C)N(C)C)CC2)n1` (stereo not drawn), the INHIBITION is reported as -14.49%. For the compound `CN(C)Cc1cnc2n1CCN(C(=O)NCc1ccccc1)CC2`, the INHIBITION amounted to 53.44%.

As for `O=C(NC1CCCN(c2ccc(OC(F)F)cc2)C1)c1c[nH]nn1` (stereo not drawn), the INHIBITION worked out at 5.48%. Take `CC1CN(C(=O)NCCCn2cncn2)CCO1` (stereo not drawn): the INHIBITION was -7.02%. Next, `COc1ccc(NC(=O)N2CCC(c3noc(C)n3)CC2)cc1C`: -30.88%. Next, `CSCCC(NC(N)=O)C(=O)NCc1c(C)nn(-c2ccccc2)c1C` (stereo not drawn): -58.01%; `COc1cccc(-n2nnc(C(=O)N3CCCCCC3)c2C)c1`: 30.05%; `Cc1ccccc1C(C)NC(=O)Cc1c(C)nc2cc(=O)[nH]n2c1C` (stereo not drawn): -18.39%. Consider `CCN1CCCC12CCCN(c1ncccn1)C2` (stereo not drawn), for which the INHIBITION was -23.31%. Next, `COc1c(C(=O)N2CCOC(c3cccs3)C2)c(C)nn1C` (stereo not drawn): -11.34%; `COCCC(=O)NC(C)(C(N)=O)c1cccc(Cl)c1` (stereo not drawn): 7.37%. Turning to `CNC(=O)c1cccnc1NCc1ccc(Cn2cccn2)cc1`, the INHIBITION is -6.29%. For `CC(=O)N[C@H]1CCN(C(=O)c2cc(Cn3cnc4ccccc43)[nH]n2)C1` the value was 60.71%. Next, `CCN1CC2(CC1=O)CN(C(=O)c1cccs1)CCN(C(=O)N(C)C)C2` (stereo not drawn): -48.39%. Next, `CCc1cc(C(=O)N2Cc3ccccc3OC3(CCOCC3)C2)on1`: 14.05%; `Cn1cc(CN(C(=O)c2ccc(O)c(Cl)c2)C2CC2)cn1`: -33.15%. Turning to `CC(C)Cc1noc(CNc2cccc(-c3nnnn3C)c2)n1`, the INHIBITION is -45.29%. For `Cc1cccc(N2CCN(C(=O)NC(C)c3nncn3C)CC2)c1` (stereo not drawn) the value was 48.64%; for `Cc1cc(-c2cnc(C)nc2CN(C)C(=O)c2ccccn2)on1`, -0.54%. For `Cc1nn(CCC(=O)NC2CCCOC2)c(C)c1C` (stereo not drawn) the value was -3.15%. For `Cc1cccc(C)c1NC(=O)c1cccc(N(C)S(C)(=O)=O)c1C` the value was -11.34%; for `O=C(CSc1nnc[nH]1)NCc1cccs1`, 59.03%.

Take `COCCNc1ccc(CC2CCCN(Cc3c[nH]cn3)C2)nn1` (stereo not drawn): the INHIBITION turned out to be -35.23%. For `O=C(NCC1(c2ccc(F)cc2)CCCC1)N1CCOC(CO)C1` (stereo not drawn) the value was 12.41%; for `O=C1CC2(CCCNC2)C(=O)N1Cc1ccc(Cl)cc1` (stereo not drawn), -59.66%. On to `Cc1cc(C(=O)N2CCn3cc(CN4CCOCC4)nc3C2)no1`, for which the INHIBITION is recorded as 22.68%. Next, `O=S(=O)(c1cc(F)cc(F)c1)N1CCC(Oc2ccc(Cl)cn2)CC1`: 20.5%; `COC[C@]1(O)CCN(Cc2ccc(N(C)C)nc2)CC1(C)C`: 32.21%. Next, `COCCCN(C)C(=O)Cn1cccc(OC)c1=O`: 50.59%; `CCn1ncc2c1CCCC2NCc1cc(C)ccc1OC` (stereo not drawn): -14.16%; `CC(C)CNc1nnc(SC(C(=O)NCc2cccnc2)C(C)C)s1` (stereo not drawn): -16.56%. Next, `O=C1CCC2(CCCN(C(=O)c3ccccn3)CC2)N1` (stereo not drawn): 28.2%. Regarding `CCn1nc(C)c(-c2cncn2Cc2ccccc2CN(C)C)c1C`, the INHIBITION stood at 17.29%. Next, `Cc1ccccc1OCC(=O)NCC(c1ccc(N(C)C)cc1)N(C)C` (stereo not drawn): 36.6%. Consider `CCc1ncc2c(n1)CN(CC(=O)Nc1cccnc1)CC2`, for which the INHIBITION was found to be -28.98%. Regarding `CC(C)c1cc(C2CCCN2C(=O)c2cn3ccsc3n2)no1` (stereo not drawn), the INHIBITION is given as -46.68%. For `O=C1CC(NS(=O)(=O)N2CCOCC2)CN1Cc1ccc(F)cc1` (stereo not drawn) the value was 57.75%; for `CC1(c2ncc(CN3CCN(c4ncccn4)CC3)cn2)CCCCO1` (stereo not drawn), -30.88%; for `Cn1ccc(NC(=O)Cc2cccc(F)c2)n1`, 19.89%. For `COC(=O)[C@H](C)NC(=O)c1cc(-c2cccc(Cl)c2)no1`, the INHIBITION is listed as 11.28%. For `CC(C)CCc1nc(CN2CCOC(Cn3cncn3)C2)cs1` (stereo not drawn) the value was 7.13%. Next, `COc1ccnc(CN2CCCC(CCc3ccccc3)C2)c1OC` (stereo not drawn): 11.37%; `Cc1c(C(=O)N2CCC2(C)C)nnn1-c1cccc2cnccc12`: 9.78%; `O=C(NCc1noc(C2CCCO2)n1)c1cn2ccsc2n1` (stereo not drawn): 22.09%. Regarding `Cc1cc(C)nc(N2Cc3cnn(Cc4ccc(F)cc4)c3C2)n1`, the INHIBITION is -51.41%.

Consider `CC(=O)N1CCC(c2nc3ccc(-c4ccnn4C)cn3n2)CC1`, for which the INHIBITION is listed as 25.31%. For `CCC1CN(Cc2cccc(C(=O)N(C)C)c2)CCN1CCOC` (stereo not drawn) the value was 2.77%.

In the case of `O=C(Nc1ccc(Cl)cn1)c1nn(C2CCS(=O)(=O)C2)c2c1CCCC2` (stereo not drawn), the INHIBITION was 66.3%. Next, `NCc1cccc(-c2cccnc2C(=O)NCCCN2CCOCC2)c1`: 3.63%; `CCCN1CCN(Cc2nccn2CC)C(C)C1` (stereo not drawn): 16.97%; `O=C(Cc1ccccc1)NCCNCc1cccc(O)c1`: 31.57%. For `CC(NCc1ccccn1)c1cc2c(cc1Br)OCCO2` (stereo not drawn) the value was 8.93%; for `COc1ccc(CN(Cc2cc(C)no2)C2CC2)cc1`, -16.88%. For `CN(C)c1cc(C(=O)N2CCCCC2Cn2cccn2)ccn1` (stereo not drawn) the value was -7.15%; for `CSCCCN1CCC(c2nnc(Cn3ccnc3)n2C2CC2)CC1`, 54.29%. Take `CC(CNC(=O)Nc1ccc(F)cc1Br)N1CCOCC1` (stereo not drawn): the INHIBITION is 74.22%.

With `N#Cc1cccc(S(=O)(=O)N2CCCCC2C(N)=O)c1` (stereo not drawn), the INHIBITION worked out at 70.24%. Next, `Cc1ccc(CN2Cc3c(C(=O)N(C)C)nn(C)c3C2)s1`: -35.2%. Next, `Cc1noc(C)c1CC(=O)N1CCCN(Cc2cscn2)CC1`: 25.74%; `CCOC(=O)c1nc(CN2CCC(NC(=O)C(C)C)CC2)cs1`: -3.25%. For `Cc1cnn(C2CCCN(C(=O)c3ccc(-n4cnnn4)cc3)C2)c1` (stereo not drawn), the INHIBITION is recorded as 15.4%. For `Cc1cnn(C2CN(CC(=O)NCCc3ccsc3)C2)c1`, the INHIBITION came to -21.39%. Next, `CCCc1cc(NCCC2CCCOC2)n2nccc2n1` (stereo not drawn): 50.41%; `Cc1nnc(N2CCC(CS(N)(=O)=O)CC2)c(C#N)c1C`: 46.52%; `Cc1cnc(C(=O)N2CCCC(n3cncn3)C2)cn1` (stereo not drawn): -43.79%. Next, `CCOc1ncccc1CNc1nnc(C)c(C)c1C#N`: -27.71%.

For the compound `COCCNS(=O)(=O)c1ccc(Cl)c(C(=O)N(C)Cc2sccc2C)c1`, the INHIBITION is given as 64.37%.

For `c1cnc(-c2nc(CN3CCCC(N4CCCC4)C3)cs2)nc1` (stereo not drawn), the INHIBITION was found to be -44.96%. For `Cc1nn(C)c(N(C)C)c1CNCCC(=O)NC1CCCC1`, the INHIBITION amounted to 41.76%. For `CCOCc1nn(CC2CC2)c2c1CN(Cc1cccs1)CC2` the value was 34.93%; for `COC(=O)[C@@H]1Cc2ncn(C(C)C)c2CN1S(=O)(=O)Cc1ccccc1`, 39.18%. As to `CCC1c2ccsc2CCN1C(=O)NCc1ccccn1` (stereo not drawn), the INHIBITION was -77.99%. For `Cc1n[nH]c(C2CN(CC(=O)NCCc3ccc(F)cc3)CCO2)n1` (stereo not drawn) the value was 5.47%; for `CC1CN(CCC(=O)NCCc2cccnc2)Cc2ccccc2O1` (stereo not drawn), 52.3%. Next, `C[C@@H]1C(=O)NC[C@H]2CN(Cc3ccsc3)C[C@H]21`: -66%; `O=C(COCc1ccccc1)N1CCCC1c1noc(C2CC2)n1` (stereo not drawn): 37.68%. For the compound `CN(C)c1ccc(C(CNS(=O)(=O)c2cccs2)N2CCCC2)cc1` (stereo not drawn), the INHIBITION worked out at 14.19%. Next, `O=C([C@@H]1C[C@@H]2CCN(CCc3ccccc3)C[C@H]2O1)N1CCCC1`: 14.94%; `COc1ccc(CN(C)C(=O)Cc2c(C)nn(C)c2C)cc1F`: 51.31%; `Cc1cccc(CNC(Cc2ccsc2)c2nccs2)n1` (stereo not drawn): 24.13%. For `CC(=O)N1CCC2(CC1)[C@@H]1CN(Cc3cccnc3)C[C@@H]1C(=O)N2C` the value was 35.89%. For the compound `COc1ccc(CCN2CC(NCc3ncc[nH]3)CC2=O)cc1` (stereo not drawn), the INHIBITION was found to be 45.41%. Turning to `CS(=O)(=O)NCCNc1ncnc2cccc(F)c12`, the INHIBITION is 17.73%. Consider `CCC(C)CNCC1(S(C)(=O)=O)CCOCC1` (stereo not drawn), for which the INHIBITION came to 10.03%.

On to `Oc1cc(CNCCN2CCCCC2)nc2c(F)cccc12`, for which the INHIBITION was -6.77%. For `Cc1ccoc1C(=O)N1CC[C@H]2C[C@H](c3nnc(C4CC4)o3)O[C@@H]2C1`, the INHIBITION came out at -11.79%. In the case of `COc1ccc(NC(=O)C2CC2)cc1OCc1cccnc1`, the INHIBITION is reported as 21.24%. Consider `Cc1cncc(C2CCCN(CC3CCC3)C2)n1` (stereo not drawn), for which the INHIBITION is recorded as 50.63%. Next, `NC(=O)CCSc1ccccc1NCc1ccc(Cl)s1`: 22.75%; `CCC(c1ccc(F)cc1)N1CCn2c(CO)nnc2C1` (stereo not drawn): 18.76%.

As to `O=C(O)CSc1nnc(-c2cn[nH]c2)n1-c1ccccc1C(F)(F)F`, the INHIBITION stood at 71.98%.

On to `Cn1ccnc1CN1CCN(CC(=O)NCC(F)(F)F)CC1`, for which the INHIBITION was found to be 62.13%.

For `CCN1CCn2c(-c3cccc(F)c3)cnc2C12CCN(C(C)=O)CC2`, the INHIBITION worked out at -13.68%. Next, `CC(=O)Nc1ccc(S(=O)(=O)N2CCOC(Cn3ccnc3)C2)cc1` (stereo not drawn): 1.92%; `CCCc1ccc(OC23CCCN(CC2)C3)c(OC)c1` (stereo not drawn): -21.37%; `CCc1nc(CN2CCOC(Cn3nc(C)cc3C)C2)no1` (stereo not drawn): -7.73%. `Cc1nn(C)c(Oc2ccc(Cl)cc2)c1CN1CCC(CN)C1` (stereo not drawn): the INHIBITION was 64.9%. For `C/C(NC(=O)c1ccco1)=C1/C(=O)C[C@@H]2[C@H]1C2(C)C` the value was 18.11%.
